Source: PubChem BioAssay
Mtb FBA inh: Mtb fructose-bisphosphate aldolase inhibition; AID 588726; purified M. tuberculosis FBA, fluorescence read-out; P9WQA3; 2.3% of 360,000 active; inhibition, % at 1 µM; in the data active = inhibition above about 27%;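 also: 0% = vehicle and 100% = reference inhibitor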
TcdB GH inh: TcdB glycohydrolase inhibition; TcdB glycohydrolase enzymatic assay, plate reader; inhibition, % at 9.99 µM; 0.24% of 350,000 active; in the data active = inhibition above about 10%
GDH-TPI counter: counter-screen for M. tuberculosis FBA inhibitors: GDH-TPI coupled enzymes. inhibition, % at 4.8 µM. GDH-TPI coupled enzyme counterscreen, NADH absorbance. 1.2% of 360,000 active; in the data active = inhibition above about 30%;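 also: 0% = DMSO wells and 100% = wells lacking the enzyme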
PrPC TRFRET: reduces human prion protein on the cell surface | P04156 | cell surface PrPC, TR-FRET read-out | inhibition, % at 13.8 µM | 0.43% of 370,000 active | AID 720596; in the data active = inhibition above about 24%; also: 0% = median of the test wells and 100% = reference compound wells
Yp Topo-I inh: inhibitors of Yersinia pestis topoisomerase I; Y. pestis Topo-I cleavage product accumulation, plate reader; activity, % at 10 µM; 0.064% of 360,000 active; in the data active = activity above about 50%, passing the limit was not always enough
Numbers without * were called inactive; . = no result shown; + = active, no number. The list is not random: actives were taken first. Their share in the collection is about 3.2%.

SMILES	Mtb FBA inh	TcdB GH inh	GDH-TPI counter	PrPC TRFRET	Yp Topo-I inh
C[C@H]1CN([C@@H](C)CO)C(=O)c2cc(NC(=O)CCCN(C)C)ccc2O[C@@H]1CN(C)C(=O)NC1CCCCC1	.	1.7	.	.	.
CC(=O)Nc1ccc(S(=O)(=O)C(C#N)c2nc3ccccc3nc2NCCO)cc1 (stereo unspecified)	+	0.9	22.7	-9.9	4.4
CC(C)C#Cc1cnc2c(c1)C(=O)N([C@H](C)CO)C[C@H](C)[C@@H](CN(C)C(=O)Nc1ccc(F)cc1)O2	.	-1.4	.	.	.
S=c1[nH]nc(-c2ccccc2)n1/N=C/C=C/c1ccco1	-2.4	0.3	32.6*	-8.2	-8.8
COCC(=O)Nc1ccc2c(c1)C(=O)N(C)[C@H]1CC[C@@H](CC(=O)Nc3ccccc3)O[C@@H]1CO2	.	0.6	.	.	.
O=C(C[C@@H]1CC[C@@H]2[C@H](COC[C@H](O)CN2C(=O)Cc2ccccc2)O1)NC1CCCC1	.	-0.5	.	.	.
Cc1cc(NC(=O)c2cc(-c3ccccc3)on2)n(-c2ccccc2)n1	0.0	.	11.6	5.0	107.1*
C[C@@H]1CCCCO[C@@H](CN(C)Cc2ccc(Cl)c(Cl)c2)[C@H](C)CN([C@@H](C)CO)C(=O)c2cc(NC(=O)Nc3ccc(C(F)(F)F)cc3)ccc2O1	.	0.3	.	.	.
COc1ccc(-c2ccc(OC)cc2)cc1	2.7	.	10.4	4.7	4.3
Cn1c(=O)c(Sc2ccccc2)c(O)c2ccccc21	2.8	0.0	0.0	2.2	-0.2
Cc1c(CC(=O)O)c(=O)oc2cc(OCc3ccc(Cl)cc3)ccc12	126.4*	0.9	18.0	8.7	4.3
C[C@H](CO)N1C[C@H](C)[C@@H](CN(C)C(=O)Nc2cccc3ccccc23)Oc2ccc(NS(=O)(=O)c3ccc(F)cc3)cc2CC1=O	.	0.7	.	.	.
COc1ccc(C(NC(=O)c2cc(OC)ccc2OC)c2ccccc2)cc1 (stereo unspecified)	2.5	1.0	3.3	8.6	50.5*
O=c1oc2cc(O[C@@H]3OC[C@@H](O)[C@H](O)[C@H]3O)ccc2c2ccccc12	71.5*	1.4	14.7	7.8	-0.9
O=C1CN(c2nc3nonc3nc2N2CCCCC2)CCN1	-3.1	-0.2	35.4*	-6.6	5.0
O=C(Cc1ccc([N+](=O)[O-])cc1)c1ccc(O)cc1O	1.5	-0.9	50.6*	-16.6	0.2
Cc1ccc(S(=O)(=O)NC2CCN(Cc3cccc(OCCO)c3)CC2)cc1	.	-1.2	.	.	.
CCC(=O)Nc1ccc2c(c1)C(=O)N(C)C[C@@H](OC)[C@H](C)CN(C(=O)c1ccncc1)[C@@H](C)CO2	.	0.0	.	.	.
COc1cc(CN2[C@@H]3CNC[C@H]2C3c2ccc(-c3ccccc3C)cc2)cc(OC)c1 (stereo partly specified)	.	0.7	.	.	.
Cn1c(=O)c(/C=C/c2ccccc2)nc2ccccc21	10.4	.	4.4	-4.7	18.0
Oc1ccc(/C=N/Nc2ccc(Cl)nn2)cc1O	1.0	0.1	31.9*	-18.3	4.0
O=C(CSc1nc2ccccc2c(=O)n1-c1ccccc1)N1CCc2ccccc2C1	-2.5	.	-0.4	-6.3	24.8
C/C=C/c1cnc2c(c1)C(=O)N([C@H](C)CO)C[C@@H](C)[C@H](CN(C)C(=O)NC1CCCCC1)O2	.	-1.3	.	.	.
C=CCn1c(=O)c2c(nc(-c3ccc(S(=O)(=O)O)cc3)n2C)n(C)c1=O	+	-0.8	3.4	5.0	-4.6
C/C=C/c1ccc([C@H]2[C@@H](CO)N3C(=O)CN(S(=O)(=O)c4ccccc4)C[C@@H]23)cc1	.	-0.2	.	.	.
SMILES	Mtb FBA inh	TcdB GH inh	GDH-TPI counter	PrPC TRFRET	Yp Topo-I inh
Cc1ccccc1CS(=O)(=O)CC(O)CN1CCCC1=O (stereo unspecified)	+	0.1	0.0	0.2	0.4
COc1ccc(-c2cc3ccc(OCC(C)=O)cc3oc2=O)cc1OC	1.3	6.0	17.3	-12.7	6.1
CC(=O)c1ccc(N/N=C2/CCCNC2=O)cc1	-2.5	2.1	36.2*	-11.0	2.5
CC1CC(=O)NN=C1c1ccc(N(C)C)c([N+](=O)[O-])c1 (stereo unspecified)	-4.6	.	37.1*	-27.9	4.9
O=C(N/N=C/C(Br)=C/c1ccccc1)C(O)c1ccccc1 (stereo unspecified)	-0.3	1.1	43.5*	4.1	-0.7
CCn1c(=O)c2cc(C(=O)N(C)c3cc(C)ccc3OC)sc2c2ccccc21	6.6	0.0	32.5*	-0.9	-0.5
COc1ccc2c3c(n(C)c2c1)[C@H](CO)N(C(=O)Nc1ccccc1F)CC31CN(C(C)=O)C1	.	-2.0	.	.	.
N#Cc1c(-c2ccc(F)cc2)cc(-c2cccnc2)nc1N	24.3	-4.9	-17.3	7.0	-0.4
CNC[C@@H]1Oc2ccc(NC(=O)Nc3ccc(OC)cc3)cc2C(=O)N([C@@H](C)CO)C[C@@H]1C	.	1.0	.	.	.
Cc1ccc(NC(=O)c2sc3nc(N4CCOCC4)c4c(c3c2N)CCCC4)cc1	7.1	-0.2	11.9	-1.2	-5.0
O=C(NC1CC2CCCC(C1)N2CC(=O)N1CCCc2ccccc21)C1CCCCC1 (stereo unspecified)	190.6*	.	9.9	-3.1	10.1
O=C(N/N=C/c1sc(=O)n(-c2ccccc2)c1Cl)c1ccccc1	-3.6	0.9	31.1*	-15.7	-11.9
COc1cccc(Nc2ncc(C(=O)O)c3ccccc23)c1	-4.2	.	36.1*	-4.0	-7.5
CCN(CC)c1ccc(/C=N/NC(=O)c2ccccn2)cc1	-1.2	1.0	17.6	4.1	3.0
Cc1cccc(-c2cc3nc(-c4ccccc4)cc(N4CCC5(CC4)OCCO5)n3n2)c1	24.7	.	7.5	-2.7	-4.4
O=C(C[C@H]1C[C@@H]2c3cc(NC(=O)Cc4ccncc4)ccc3O[C@@H]2[C@H](CO)O1)NCc1cccnc1	.	-11.5	.	.	.
COc1ccc(/C=C/C(=O)NNc2cc(=O)n(C)c(=O)n2C)cc1OC	11.5	-0.8	33.5*	-5.4	-3.1
CCOc1cc(C=C2C(=O)NC(=S)NC2=O)ccc1O	1.3	-1.1	33.6*	-7.1	8.1
CC(C)c1nc(NCCO)c(C#N)c2c1CCCC2	16.4	3.5	38.8*	2.0	12.5
CCOC(=O)N1CCN(C(=O)c2cc3c(s2)-c2ccccc2OC3)CC1	146.9*	1.4	23.2	2.2	-7.8
COc1ccc([C@H]2CC(=O)C=C(c3ccc(NC(C)=O)cc3)C2)cc1OC	6.6	1.3	36.8*	-36.7	-9.9
CC(=O)COc1ccc2c(C)c(-c3ccccc3)c(=O)oc2c1	7.8	2.5	8.6	3.8	10.1
CCN(CC)CCN(C(=O)/C=C/c1cccs1)c1nc2ccc(F)cc2s1	1.6	0.5	3.9	5.3	4.3
CC(=O)C(=Nc1ccc(Cl)cc1Cl)NNc1cccc(Cl)c1	0.9	.	31.0*	-18.0	-6.5
